Data from paper PMC8384837, “Expanding the binding specificity for RNA recognition by a PUF domain”.
Substitutions are numbered along the chain they refer to.

Assays:
Test in all cases: yeast three-hybrid, YBZ-1, SC-Leu-His + 0.5 mM 3-AT, 4 days
Conditions in all cases: tags: N-Gal4 AD-HA kept; label: inside an RPR1-promoter hybrid RNA with tandem MS2 sites; ssRNA
PUM1 PUF domain R3-DYV = PUM1 PUF domain R3-DYV (Homo sapiens, UniProt Q14671 828-1176, C935D;R936Y;Q939V)
Summary of the method: (§1)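 Pumilio-1 PUF domain libraries, randomized at the three base-contacting residues of each repeat, were co-expressed with matching RNA elements from a centromeric plasmid in strain YBZ-1, which carries a LexA–MS2 coat fusion and a HIS3 reporter. Transformants grew for four days on SC-Leu (input) or on SC-Leu-His + 0.5 mM 3-AT (selection), and the repeat regions were PCR-amplified and Illumina-sequenced. The interaction score is the log change in variant frequency from input to selection. That logarithm is base 2, with a pseudocount of 1 where a variant was absent.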

PUM1 PUF domain R3-GWS = PUM1 PUF domain R3-GWS (Homo sapiens, UniProt Q14671 828-1176, C935G;R936W;Q939S)
Summary of the method: as §1

PUM1 PUF domain R3-FIA = PUM1 PUF domain R3-FIA (Homo sapiens, UniProt Q14671 828-1176, C935F;R936I;Q939A)
Summary of the method: as §1

PUM1 PUF domain R8-AHR = PUM1 PUF domain R8-AHR (Homo sapiens, UniProt Q14671 828-1176, N1122A;Y1123H;Q1126R)
Summary of the method: as §1

PUM1 PUF domain R5-RCS = PUM1 PUF domain R5-RCS (Homo sapiens, UniProt Q14671 828-1176, C1007R;R1008C;Q1011S)
Summary of the method: as §1

PUM1 PUF domain R5-DHI = PUM1 PUF domain R5-DHI (Homo sapiens, UniProt Q14671 828-1176, C1007D;R1008H;Q1011I)
Summary of the method: as §1

PUM1 PUF domain R1-TTR = PUM1 PUF domain R1-TTR (Homo sapiens, UniProt Q14671 828-1176, S863T;R864T;Q867R)
Summary of the method: as §1

PUM1 PUF domain R6-VFV = target: T1, PUM1 PUF domain R6-VFV (Homo sapiens, UniProt Q14671 828-1176, N1043V;Y1044F;Q1047V)
T1 sequence: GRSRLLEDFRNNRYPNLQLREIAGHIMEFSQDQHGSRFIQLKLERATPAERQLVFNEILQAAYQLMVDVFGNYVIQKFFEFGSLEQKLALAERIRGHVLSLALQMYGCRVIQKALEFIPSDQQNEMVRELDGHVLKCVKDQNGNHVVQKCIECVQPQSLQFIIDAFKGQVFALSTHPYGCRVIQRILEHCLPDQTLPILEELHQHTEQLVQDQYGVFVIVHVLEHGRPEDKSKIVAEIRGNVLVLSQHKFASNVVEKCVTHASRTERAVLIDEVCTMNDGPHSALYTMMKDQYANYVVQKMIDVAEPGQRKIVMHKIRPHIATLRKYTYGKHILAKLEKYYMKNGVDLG
Summary of the method: as §1

PUM1 PUF domain R6-WYR = target: T2, PUM1 PUF domain R6-WYR (Homo sapiens, UniProt Q14671 828-1176, N1043W;Q1047R)
T2 sequence: T1 sequence with V216W, F217Y, V220R
Summary of the method: as §1

PUM1 PUF domain R5-KLT = PUM1 PUF domain R5-KLT (Homo sapiens, UniProt Q14671 828-1176, C1007K;R1008L;Q1011T)
Summary of the method: as §1

## GGCUAGAACUAGUGGAUCCCCCGGCGCCCGGCGGCUCGAGCCCGGGUAAGUGUAAUUAGUCUGCAUGCCGCCGGGCGCCAUGCCUGCAGGUCGACUCUAGAAAACAUG
PUM1 PUF domain R3-DYV
  binding signal: 3.08 log2 enrichment (interaction score)
PUM1 PUF domain R3-GWS
  binding signal: 1.22 log2 enrichment (interaction score)

## GGCUAGAACUAGUGGAUCCCCCGGCGCCCGGCGGCUCGAGCCCGGGUAAGUGUAAGUAGUCUGCAUGCCGCCGGGCGCCAUGCCUGCAGGUCGACUCUAGAAAACAUG
PUM1 PUF domain R3-FIA
  binding signal: 3.2 log2 enrichment (interaction score)
PUM1 PUF domain R3-GWS
  binding signal: 1.75 log2 enrichment (interaction score)

## GGCUAGAACUAGUGGAUCCCCCGGCGCCCGGCGGCUCGAGCCCGGGUAAGCGUAAAUAGUCUGCAUGCCGCCGGGCGCCAUGCCUGCAGGUCGACUCUAGAAAACAUG
PUM1 PUF domain R8-AHR
  binding signal: 3.45 log2 enrichment (interaction score)

## GGCUAGAACUAGUGGAUCCCCCGGCGCCCGGCGGCUCGAGCCCGGGUAAGUGUUAAUAGUCUGCAUGCCGCCGGGCGCCAUGCCUGCAGGUCGACUCUAGAAAACAUG
PUM1 PUF domain R5-RCS
  binding signal: 2.74 log2 enrichment (interaction score)
PUM1 PUF domain R5-DHI
  binding signal: 4.16 log2 enrichment (interaction score)

## GGCUAGAACUAGUGGAUCCCCCGGCGCCCGGCGGCUCGAGCCCGGGUAAGUGUAAAUCGUCUGCAUGCCGCCGGGCGCCAUGCCUGCAGGUCGACUCUAGAAAACAUG
PUM1 PUF domain R1-TTR
  binding signal: 4.01 log2 enrichment (interaction score)

## GGCUAGAACUAGUGGAUCCCCCGGCGCCCGGCGGCUCGAGCCCGGGUAAGUGUAAAUAGUCUGCAUGCCGCCGGGCGCCAUGCCUGCAGGUCGACUCUAGAAAACAUG
PUM1 PUF domain R6-VFV
  binding signal: 1.55 log2 enrichment (interaction score)
PUM1 PUF domain R3-DYV
  binding signal: 5.65 log2 enrichment (interaction score)
PUM1 PUF domain R6-WYR
  binding signal: 5.27 log2 enrichment (interaction score)
PUM1 PUF domain R3-GWS
  binding signal: 5.13 log2 enrichment (interaction score)

## GGCUAGAACUAGUGGAUCCCCCGGCGCCCGGCGGCUCGAGCCCGGGUAAGUGUAAAUGGUCUGCAUGCCGCCGGGCGCCAUGCCUGCAGGUCGACUCUAGAAAACAUG
PUM1 PUF domain R1-TTR
  binding signal: 2.5 log2 enrichment (interaction score)

## GGCUAGAACUAGUGGAUCCCCCGGCGCCCGGCGGCUCGAGCCCGGGUAAGUGUCAAUAGUCUGCAUGCCGCCGGGCGCCAUGCCUGCAGGUCGACUCUAGAAAACAUG
PUM1 PUF domain R5-KLT
  binding signal: 2.35 log2 enrichment (interaction score)
PUM1 PUF domain R5-RCS
  binding signal: 3.59 log2 enrichment (interaction score)

## GGCUAGAACUAGUGGAUCCCCCGGCGCCCGGCGGCUCGAGCCCGGGUAAGUGAAAAUAGUCUGCAUGCCGCCGGGCGCCAUGCCUGCAGGUCGACUCUAGAAAACAUG
PUM1 PUF domain R6-VFV
  binding signal: 5.24 log2 enrichment (interaction score)
